PubChem BioAssay (NCI)
The panel holds about 83,000 compounds, 20% with a hit somewhere; the sample as a whole holds those more often.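 Step 1: grow cells in 96-well plates. Step 2: add test compound at a single concentration. Step 3: incubate 48 h. Step 4: record percent growth.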 Active and inactive are the calls of the source. The calls were made as follows: active = growth percent below 10; inactive = the rest.

What was measured:
Experiment in all cases: NCI-60 one-dose screen, 48 h (100 = growth as untreated, 0 = no growth, -100 = all killed)
Conditions in all cases: 10 µM unless noted
[1] = test system: NCI-H23 lung
[2] = test system: NCI-H226 lung
[3] = test system: NCI-H322M lung
[4] = test system: HOP-62 NSCLC
[5] = test system: NCI-H460 lung
[6] = test system: HOP-92 NSCLC
[7] = test system: NCI-H522 lung
[8] = test system: A549/ATCC NSCLC
[9] = test system: 786-0 renal
[10] = test system: COLO 205 colon
[11] = test system: DU-145 prostate
[12] = test system: K-562 leukemia
[13] = test system: MALME-3M melanoma
[14] = test system: MDA-MB-231 breast
[15] = test system: RXF 393 renal
[16] = test system: SF-268 CNS
[17] = test system: SF-295 CNS
[18] = test system: SF-539 CNS
[19] = test system: UACC-257 melanoma
[20] = test system: M14 melanoma

Measured: growth

CCCCCCCCCCCCCCCCCCOc1ccccc1CC(=O)OCC[N+]1(C)CCCC1
active: [1] 8.45% | [7] 6.85% | [10] 9.44% | [14] 4.95% | [15] -26.3%
inactive: [2] 13.4% | [3] 68.1% | [4] 53.5% | [5] 27.5% | [6] 32.7% | [8] 23% | [9] 57.5% | [11] 45.4% | [12] 27% | [13] 31% | [16] 20.7% | [17] 58% | [18] 40.2% | [19] 75.3% | [20] 20.7%

O=C1c2cccnc2C(=O)c2c1c(C(=O)NCCn1ccnc1)c1ccccn21
active: [1] 5.02% | [5] -41.3% | [7] -9.62% | [8] 1.78% | [10] -27.6% | [13] -68.8% | [18] 9.99% | [19] -29% | [20] 7.17%
inactive: [2] 51.5% | [3] 22.3% | [4] 14% | [6] 56.3% | [9] 49% | [11] 29.9% | [12] 29.3% | [14] 13.6% | [15] 59.7% | [16] 23.6% | [17] 29.5%

O=C(/C=C/c1ccc(Cl)cc1)c1cccc(Nc2nc(Nc3ccccc3)nc(Nc3ccccc3)n2)c1
active: [15] -30.3%
inactive: [1] 85.8% | [2] 96.9% | [3] 94.6% | [4] 85.2% | [5] 103% | [6] 24.1% | [7] 89.3% | [8] 81.8% | [9] 86.4% | [10] 93.1% | [11] 121% | [12] 71.4% | [13] 95.6% | [14] 80.7% | [16] 113% | [17] 62.2% | [18] 116% | [19] 103% | [20] 94.2%

COc1cccc([C@H]2c3[nH]c4ccccc4c3C[C@H]3C(=O)N(CCCCCCC(=O)NO)CC(=O)N23)c1
inactive: [1] 66.8% | [2] 88.7% | [3] 80.2% | [4] 68.6% | [5] 72.9% | [7] 25.6% | [8] 94.9% | [9] 87.8% | [10] 60.2% | [11] 76.9% | [12] 27% | [13] 24.3% | [14] 68.7% | [15] 75% | [16] 88.4% | [17] 87.5% | [18] 60.6% | [19] 51.6% | [20] 59.6%
active: [6] -1.94%

COCCn1cc(-c2nc(-c3cc4cccnc4n3CCOC)cs2)c2cc(OC)ccc21
active: [12] 0.391%
inactive: [1] 61.5% | [2] 63.1% | [3] 39.5% | [4] 74.7% | [5] 40.2% | [6] 47.1% | [7] 16.7% | [8] 46% | [9] 58.5% | [10] 44.3% | [11] 72.4% | [13] 119% | [14] 23.7% | [15] 66.3% | [16] 74.2% | [17] 74.2% | [18] 62.6% | [19] 94.7% | [20] 69.4%

C=C(C)[C@@H]1CC[C@]2(C(=O)O)CC[C@]3(C)[C@H](CC[C@@H]4[C@@]5(C)C[C@@H](Cc6cn(CCO[C@@H]7O[C@H](COC(C)=O)[C@H](OC(C)=O)[C@H](OC(C)=O)[C@H]7OC(C)=O)nn6)[C@H](O)C(C)(C)[C@@H]5CC[C@]43C)[C@@H]12
inactive: [1] 60.5% | [2] 81.9% | [3] 82.7% | [4] 80.7% | [5] 62% | [7] 64.1% | [8] 61.8% | [9] 78.9% | [10] 96.5% | [11] 81.8% | [12] 53% | [13] 77.7% | [14] 48.1% | [15] 77.5% | [16] 61.2% | [17] 76.7% | [18] 79.3% | [19] 61.9% | [20] 81.2%
active: [6] -3.81%

O=C(Nn1c2c(sc1=Nc1ccccc1)C(=O)c1ccccc1C2=O)c1cc2ccc1CCc1ccc(cc1)CC2
active: [13] -69.3% | [20] 4.14%
inactive: [1] 30.6% | [2] 51.2% | [3] 99.8% | [4] 66.4% | [5] 71.9% | [6] 107% | [7] 68% | [8] 64% | [9] 81% | [10] 102% | [11] 71.7% | [12] 77.8% | [14] 40% | [15] 70.7% | [16] 67.7% | [17] 87.8% | [18] 92.6% | [19] 62.4%

CSc1nc2sc3c(c2c(=O)n1-c1ccc([N+](=O)[O-])cc1)CCCCC3
inactive: [1] 90.8% | [2] 94% | [3] 88.8% | [4] 73.4% | [5] 74.7% | [6] 94.6% | [7] 81% | [8] 81.1% | [9] 95.7% | [10] 99% | [11] 99% | [12] 94.1% | [13] 91.4% | [14] 75.3% | [15] 84.1% | [16] 98.7% | [17] 68.8% | [18] 95.3% | [19] 91.2% | [20] 94.9%

CCOC(=O)c1cnc2ccccc2c1Cl
inactive: [1] 96.9% | [2] 99.2% | [3] 122% | [4] 99.6% | [5] 93% | [6] 70.4% | [7] 92.1% | [8] 104% | [9] 94.3% | [10] 96.2% | [11] 98.3% | [12] 116% | [13] 126% | [14] 85.4% | [15] 127% | [16] 99.5% | [17] 107% | [18] 85.9% | [19] 109% | [20] 92.2%

Cc1cc2c(O)c(-c3cc(Cl)ccc3Cl)c3sc(=O)oc3c2cc1C
inactive: [1] 44.2% | [2] 58% | [3] 89.8% | [4] 87.8% | [5] 34.4% | [7] 26.4% | [8] 60.2% | [9] 83.8% | [10] 112% | [11] 69.5% | [12] 28.3% | [13] 100% | [14] 77.3% | [15] 86% | [16] 65% | [17] 72.5% | [18] 89.9% | [19] 60.8% | [20] 81.1%
active: [6] -15.5%

COC(=O)c1n[nH]c2ccc3nc(-c4cn[nH]c4C(F)(F)F)c4c(c3c12)CCCC4
active: [10] 3.9%
inactive: [1] 56% | [2] 51.6% | [3] 45.1% | [4] 46.9% | [5] 29.3% | [6] 30.9% | [7] 23.6% | [8] 39% | [9] 35.5% | [11] 49.1% | [12] 72.9% | [13] 28.9% | [14] 38.6% | [15] 37.9% | [16] 54.8% | [17] 48.7% | [18] 27.4% | [19] 28.9% | [20] 11%

O=C1c2c(c3c4ccc(Br)cc4oc3c3[nH]c4ccccc4c23)C(=O)N1O
inactive: [1] 22.7% | [2] 61.7% | [3] 59.7% | [4] 29.3% | [5] 10.7% | [8] 64.3% | [9] 84.8% | [10] 42.7% | [11] 38.4% | [12] 30.4% | [14] 80.1% | [15] 31.7% | [16] 13.9% | [17] 34.4% | [19] 83.6% | [20] 30.9%
active: [6] -2.77% | [7] 6.86% | [13] 1.92% | [18] 7.26%

COc1ccccc1NC(=O)Cn1cc(CN2CCN(c3ccnc4cc(Cl)ccc34)CC2)nn1
inactive: [1] 89.2% | [2] 84.7% | [3] 95.1% | [4] 86.2% | [5] 96.3% | [6] 61.8% | [7] 86.8% | [8] 91% | [9] 99% | [10] 101% | [11] 106% | [12] 83.8% | [13] 106% | [14] 82.3% | [15] 85.8% | [16] 84% | [17] 100% | [18] 99.3% | [19] 106% | [20] 106%

CC(O)c1cnc(/C=C2\SC(=S)N(Cc3ccccc3)C2=O)s1 (stereo not given)
active: [7] 0.337%
inactive: [1] 99.7% | [2] 90.3% | [3] 87.8% | [4] 39% | [5] 96.8% | [6] 43.7% | [8] 66.7% | [9] 59.2% | [10] 35.7% | [11] 53.2% | [12] 18% | [13] 90.8% | [14] 84.9% | [15] 73.6% | [16] 84.3% | [17] 102% | [18] 91.9% | [19] 72.8% | [20] 66.5%

S=C1CCSC(=S)N1CCCN1C(=S)CCSC1=S
inactive: [1] 81.1% | [2] 101% | [3] 113% | [4] 90.5% | [5] 97.7% | [6] 106% | [8] 97.7% | [9] 44.9% | [10] 64.2% | [11] 73.3% | [12] 29.4% | [13] 74.2% | [14] 75.3% | [15] 57.9% | [16] 87.2% | [17] 105% | [18] 71.6% | [19] 89% | [20] 83.1%
active: [7] 5.23%
